In PubChem BioAssay AID449762 (Southern Research Specialized Biocontainment Screening …, 2010):
Values joined by “and” are separate entries in the source; they are usually repeats but may differ in a detail not shown here. Equal entries are not always repeated. About 1,900 (0.58%) of roughly 330,000 compounds were called active. Not shown: some 4% with an inconclusive outcome. Only a sample is shown. Measured potencies and affinities stand elsewhere. Values without a mark were called inactive. Cut-off read from the data, not from the text of the source: inconclusive = inhibition above about 70% without an active follow-up result; inactive = below that.

Experiment: M. tuberculosis growth inhibition, HTS (AID 449762);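 note: bacterial growth assessed after seven days of incubation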
Conditions: M. tuberculosis H37Rv growth inhibition, 7H9 media; at 25 µM; stronger effect = higher value

Row | SMILES | inhibition
1 | O=C(c1ccccc1)c1ccc(COC(=O)c2cnccn2)cc1 | 18%
2 | O=C(OCc1ccc(Cl)cc1)c1cnccn1 | 31.1%
3 | COC(=O)CN(c1cccc(OC)c1)S(C)(=O)=O | 1.45%
4 | CCOC(=O)c1sc2ncnc(NCc3ccco3)c2c1C | 0.46%
5 | CN(C)C(CNc1ncnc2sccc12)c1cccs1 (configuration not stated) | -3.95%
6 | NC(=O)c1ccsc1NC(=O)COC(=O)Cc1c[nH]c2ccccc12 | 2.86%
7 | COc1ccc(/C=C2/SC(=O)N(CCNC(=O)CC(NC(C)=O)c3ccccc3)C2=O)cc1 (configuration not stated) | -1.58%
8 | Cc1ccc(NC(=O)Cc2ccc(Cl)cc2)nc1 | 11.2%
9 | Cc1ccc(CC(=O)Nc2ccc(Cl)cn2)cc1 | 3.62%
10 | O=C(c1ccc(Cl)cc1)N1N=CCC1(O)c1ccc(Cl)cc1 (configuration not stated) | 2.13%
11 | C[C@H](NC(=O)c1[nH]cnc1C(=O)Nc1ccon1)c1ccccc1 | -0.305%
12 | O=C(OCC(=O)N1CCN(C(=O)c2ccco2)CC1)c1cc(-c2ccco2)nc2ccccc12 | 6.06%
13 | O=C(OCC(=O)N1CCN(C(=O)c2ccco2)CC1)c1cc(-c2ccc(Cl)c(Cl)c2Cl)nc2ccccc12 | 4.98%
14 | COc1ccc(CN(C)C(=O)C(Cc2ccccc2)NC(=O)c2ccccc2)c(OC)c1 (configuration not stated) | 0.87%
15 | COc1cc(CN2CCC(n3nccc3NC(=O)CCCc3ccccc3)CC2)ccc1F | -1.97%
16 | CC1CCC/C(=N\NC(=O)Nc2ccccc2)C1 (configuration not stated) | -3.97%
17 | CCC(C)(C)C1CCC(=NNC(=S)Nc2ccccc2)CC1 (configuration not stated) | 6.86%
18 | CCN(CC(=O)NCc1ccc(Cl)cc1)C(=O)c1ccc(S(=O)(=O)N(C)C)cc1 | -8.9%
19 | Cc1ccc(N=C2C(=S)N(c3ccc(C)cc3)C(=N)N2/N=C/c2ccc(Cl)cc2)cc1 | -4.74%
20 | N=C1N(/N=C/c2ccccc2)C(=Nc2ccccc2)C(=S)N1c1ccccc1 | -15.3%
21 | CNC(=O)CSCc1cnn(-c2ccccc2)c1-n1cccc1 | -0.17%
22 | Nc1ccc(S(=O)(=O)N2CCCC2C(=O)O)cc1 (configuration not stated) | -7.07%
23 | Nc1nonc1C(=O)NCCNCc1cc(Br)ccc1OCc1ccccc1F | 14.5%

Row | SMILES | inhibition
24 | Nc1nonc1C(=O)NCCNCc1ccccc1OCc1ccccc1F | 2.36%
25 | COc1ccc(N(CC(=O)NC2CC3CCC2C3)S(=O)(=O)c2ccc(C)c([N+](=O)[O-])c2)cc1 (configuration not stated) | 2.1%
26 | O=C(COc1ccc(-n2ccnc2)cc1)Nc1cccc(Cl)c1 | -3.44%
27 | COc1cc(NC(=O)COc2ccc(-n3ccnc3)cc2)cc(OC)c1 | 38.6%
28 | Cc1ccc(C(=O)N2CCN(c3ccc([N+](=O)[O-])c(NCc4cccnc4)c3)CC2)cc1 | 0.99%
29 | COc1cc(/C=c2\s/c(=C\C(=O)C(C)(C)C)[nH]c2=O)cc(OC)c1OC | 69%
30 | CC(C)(C)C(=O)/C=c1\[nH]c(=O)/c(=C\c2ccccc2F)s1 | 48.4%
31 | O=C(Nc1c(C(=O)NCc2ccco2)cnn1-c1ccccc1)c1ccc(F)cc1 | 3.13%
32 | COc1ccc(C(=O)Nc2nnc(S(=O)(=O)Cc3ccccc3)s2)cc1 | 8.58%
33 | O=C(N/N=C/c1ccccc1)C(=O)N/N=C/c1ccccc1 | 2.46%
34 | O=C(CC1CCCC1)N1CCN(S(=O)(=O)c2ccc(F)cc2)CC1 | -4.71%
35 | COC(=O)c1ccccc1NC(=O)COC(=O)CSc1nnc(N)s1 | 0.97%
36 | CC(C)(C)OC(=O)NCCCCCNC(=O)c1[nH]cnc1C(=O)Nc1ccon1 | -5.82%
37 | COc1ccc(NC(=O)NCc2cccnc2)cc1OC | -5.2%
38 | COC(=O)Cn1nc(-c2ccccc2)c2ccccc2c1=O | 65.5%
39 | COC(=O)Cn1nc(-c2ccccc2)c2ccccc21 | 31.4%
40 | Cc1ccccc1C(=O)N1CCC(C(=O)N(CC(C)C)c2c(N)n(CC(C)C)c(=O)[nH]c2=O)CC1 | -6.17%
41 | COC(=O)[C@H](CCSC)NC(=O)NCc1cccs1 | -7.69%
42 | Cc1cc(C)nc(N2CCC(C(=O)Nc3cccc(C(F)(F)F)c3)CC2)n1 | -14.2%
43 | Cc1cccc(NC(=O)C2CCN(c3nccc(C)n3)CC2)c1 | 3.71%
44 | CCOC(=O)c1cn(CC)c2cc(Cl)c([N+](=O)[O-])cc2c1=O | 9.8%
45 | CCCN1CCN(C2CCCCC2NS(=O)(=O)c2ccccc2)CC1 (configuration not stated) | -5.87%
46 | OC(COC(c1ccccc1)c1ccccc1)CN1CCc2ccccc2C1 (configuration not stated) | 4.67%

Row | SMILES | inhibition
47 | OC(COC(c1ccc(F)cc1)c1ccc(F)cc1)CN1CCc2ccccc2C1 (configuration not stated) | 28.2%
48 | CCOc1ccc(Oc2nc(NCC(C)C)nc(N(C)C)n2)nn1 | -2.04%
49 | COC(=O)Cn1c(=O)oc2ccc(C)cc21 | -1.52%
50 | COc1cc(NC(=O)CCc2c(C)nc3nc(C)nn3c2C)cc(OC)c1 | 2.33%
51 | COC(=O)c1sccc1NC(=O)CSc1cccc(Cl)c1Cl | 11%
52 | COC(=O)c1ncccc1SC | -6.32%
53 | COc1ccc(-c2noc(C3CCCN(S(=O)(=O)c4ccc(C)c(Cl)c4)C3)n2)cc1OC (configuration not stated) | -3.19%
54 | CCCC(C)NC(=O)COc1ccc(S(=O)(=O)c2ccc(OCC(=O)NC(C)CCC)cc2)cc1 (configuration not stated) | -8.03%
55 | O=C(Nc1cccnc1)C1CCN(S(=O)(=O)c2ccc(Cl)cc2)CC1 | 0.94%
56 | CSCCC(NC(=O)CCC(=O)OC1CC[C@H]2[C@@H]3CC[C@H]4CC(=O)CC[C@]4(C)[C@H]3CC[C@]12C)C(=O)O (some centres not stated) | 2.77%
57 | CCOC(=O)c1c(NC(=O)CSc2nnc(C)s2)sc2c1CCC(CC)C2 (configuration not stated) | -2.5%
58 | COC(=O)C1=C(N)OC2=C(C(=O)CC(C)(C)C2)C1c1ccccc1OCC#N (configuration not stated) | 4.16%
59 | Cc1ccc(NC(=O)C2CCCN(c3ncccn3)C2)c(C)c1 (configuration not stated) | 7.16%
60 | CCCc1ccc2oc(C(=O)N(C)Cc3ccn[nH]3)c(C)c2c1 | 4.45%
61 | CCCc1ccc2oc(C(=O)N(C)Cc3cnccn3)c(C)c2c1 | -5.84%
62 | Cc1cc(C)c(NC(=O)CSc2nnc(CN3CCOCC3)n2C)c(C)c1 | -5.19%
63 | Cc1cccc(NC(=O)CSc2nnc(Cc3ccccc3)o2)c1 | 9.03%
64 | Cc1ccc(NC(=O)CSc2nnc(Cc3ccccc3)o2)cc1 | -3.22%
65 | O=C(COC(=O)CCC(=O)c1ccc(F)cc1)NC1CCCCC1 | -5.44%
66 | CC1(C)NC(C(=O)O)Cc2c1[nH]c1ccccc21 (configuration not stated) | -1.33%
67 | CC12CCC(=O)N1C(C(=O)O)Cc1c2[nH]c2ccccc12 (configuration not stated) | 6.77%
68 | CC1Cc2ccccc2N1CC(=O)Nc1cccc(S(N)(=O)=O)c1 (configuration not stated) | 3.61%
69 | CCOc1ccc(CCNC(=O)c2nn(C)c3c2CS(=O)(=O)c2ccccc2-3)cc1OCC | 3.57%

Row | SMILES | inhibition
70 | O=C(NC1=NCCS1)C1CCN(S(=O)(=O)c2cc([N+](=O)[O-])ccc2Cl)CC1 | -7.02%
71 | O=C(NC1CC1)C1CCN(S(=O)(=O)c2cc([N+](=O)[O-])ccc2Cl)CC1 | -3.67%
72 | CC(=O)c1cccc(OCc2cc(C(=O)N(C)CCc3cnn(C)c3)no2)c1 | 1.92%
73 | CCN(Cc1cnn(C)c1)C(=O)c1cc(COc2cc(C)c(Cl)c(C)c2)on1 | 10%
74 | COc1ccc(Cl)cc1Nc1cc(C)nc2nc(C)nn12 | 2.13%
75 | OC(CN1CC=C(/C=C/c2ccc(Br)cc2)CC1)c1ccccc1 (configuration not stated) | 10.3%
76 | COc1ccc(/C=C/C2=CCN(C)CC2)cc1 | -5.45%
77 | Cc1cc(C(=O)NCC(=O)Nc2c(C)cccc2C)c2ccccc2n1 | -6.3%
78 | O=C(NCCCN1CCOCC1)C1CCN(S(=O)(=O)c2ccccc2)CC1 | -0.05%
79 | CCCOc1ccc(C(=O)N/N=C/c2ccc(-c3ccc(S(=O)(=O)Nc4ncccn4)cc3)o2)cc1 | 7.99%
80 | O=C(N/N=C/c1ccc(-c2ccc(S(=O)(=O)Nc3ncccn3)cc2)o1)c1cc2ccccc2cc1O | -7.05%
81 | CCC1CCC(C(=O)NNC(=O)OC)CC1 (configuration not stated) | -7.14%
82 | COc1cccc(Nc2nnc(SCC(=O)Nc3sccc3C(N)=O)s2)c1 | 0.87%
83 | Cc1ccc(C(=O)C[n+]2cc(-c3ccccc3)n3c2CCCCC3)cc1 | 2.54% and -2.93%
84 | Cn1c(NC(=O)C[n+]2cc(-c3ccc(Cl)cc3)n3c2CCC3)cc(=O)n(C)c1=O | -2.19%
85 | Cc1ccc(-c2c[n+](CC(=O)c3cccs3)c3n2CCC3)cc1 | -3.4%
86 | COc1ccc(C(=O)C[n+]2cc(-c3ccc(OC)cc3)n3c2CCCC3)cc1 | 5.06%
87 | Cc1ccc(NC(=O)C[n+]2cc(-c3ccccc3)n3c2CCC3)cc1 | 5.89%
88 | Cc1ccc(-c2c[n+](CC(=O)Nc3c(C)cccc3C)c3n2CCC3)cc1 | 11.9%
89 | Cc1c(C(=O)N2CCOCC2)cc(C(C)(C)C)n1-c1ccccc1 | -3.73%
90 | O=C(OCCNc1nc(-c2ccccc2)nc2ccccc12)c1cccnc1 | 10.2%
91 | COc1ccccc1NC(=O)CN1CCN(C(=O)C2CCCO2)CC1 (configuration not stated) | -18.2%
92 | NC(=O)CSc1nnc(-c2cc(-c3cccs3)nc3ccccc23)o1 | 5.91%
